Test results reported in PubChem BioAssay (NCI).
Compounds without any hit were thinned out: in the full panel of roughly 79,000, 15% have a hit. Calls of active or inactive are those of the source. No stated cut-off is given here; in the data, active means growth inhibition above about 70%; inactive means the rest.

What was measured:
[1] = NCI Yeast Anticancer Drug Screen. Data for the rad50 strain (AID 155);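 further: 0% = growth of vehicle-only cultures of the same strain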; conditions: S. cerevisiae rad50 strain growth inhibition; at 50.0 µM; active compounds read high
How it was run: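 Inhibition values express reduced yeast growth in compound-treated cultures relative to vehicle-treated controls.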

[2] = NCI Yeast Anticancer Drug Screen. Data for the mec2-1 strain (AID 157); conditions: S. cerevisiae mec2-1 strain, at 50.0 µM, active compounds read high
How it was run: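 Vehicle-treated cultures served as reference for growth inhibition of compound-exposed mec2-1 yeast.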

[3] = NCI Yeast Anticancer Drug Screen. Data for the sgs1 mgt1 strain (AID 161);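 further: 0% = growth of cultures given vehicle only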; conditions: S. cerevisiae sgs1 mgt1 strain, at 50.0 µM, active compounds read high
How it was run: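 Read-out: growth inhibition vs vehicle controls. Cells: mutant yeast strain deficient in DNA damage repair.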

[4] = NCI Yeast Anticancer Drug Screen. Data for the cln2 rad14 strain (AID 165);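 further: 0% = growth equal to vehicle treated cultures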; conditions: S. cerevisiae cln2 rad14 strain, at 50.0 µM, active compounds read high
How it was run: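 Each compound was tested on cln2 rad14 yeast. Inhibition of growth was calculated against vehicle-exposed controls.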

[5] = NCI Yeast Anticancer Drug Screen. Data for the bub3 strain (AID 167); conditions: S. cerevisiae bub3 mutant strain, at 50.0 µM, active compounds read high
How it was run: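 Steps: expose the mutant yeast strain to compound; grow alongside vehicle-treated cultures; measure growth; express inhibition against the vehicle cultures.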

[6] = NCI Yeast Anticancer Drug Screen. Data for the mlh1 rad18 strain (AID 175); conditions: S. cerevisiae mlh1 rad18 strain growth inhibition; at 50.0 µM; active compounds read high
How it was run: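 Vehicle-treated cultures served as the reference for growth inhibition in a yeast strain carrying DNA damage repair alterations exposed to each compound.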

Measured: growth inhibition

COC1C(=[N+]=[N-])C(=O)NC(=O)N1C (centres undefined)
inactive: [1] 21% | [2] -3.4% | [3] 34.9% | [4] -7.65% | [5] 20.3% | [6] 20.5%

CC(=O)OCC1OC(OC(C)=O)C(N(CCCl)CCCl)C(OC(C)=O)C1OC(C)=O (centres undefined)
inactive: [1] 2.2% | [2] 7% | [3] 6.75% | [4] 23.9% | [5] -2.25% | [6] -33.6%

O=S(=O)(F)c1cc(Cl)c(S)cc1Cl
inactive: [1] 7.75% | [2] -1.85% | [3] 4.2% | [4] 16.1% | [5] -1.55% | [6] -2.45%

CC(C)CCC[C@@H](C)[C@H]1CC[C@H]2[C@@H]3CC=C4C[C@@H](OC(=O)F)CC[C@]4(C)[C@H]3CC[C@]12C
inactive: [1] 19.9% | [2] 20.6% | [3] 42.5% | [4] 35.9% | [5] 26.9% | [6] 33.7%

CC(=O)OC1CC2(C)C3(CO3)C1OC1C=C(C)C(=O)C(O)C12CO (centres undefined)
inactive: [1] -10.4% | [2] -3.95% | [3] 2.75% | [4] 26.5% | [5] 8.7% | [6] 11.3%

CN(C)c1ccc(C=Cc2ccc([N+](=O)[O-])cc2)cc1.[C-]#[O+].[C-]#[O+].[C-]#[O+].[Cr]
inactive: [1] -16.1% | [2] -5.1% | [3] -11.6% | [4] 24.8% | [5] -7.35% | [6] -10.1%

COc1cccc(C=C(C#N)C#N)c1OC
inactive: [1] -9.8% | [2] -8.05% | [3] -3.35% | [4] 5.05% | [5] -3.8% | [6] 4.5%

CCOC(=O)C1(O)N=C(c2ccccc2)c2ccccc2-n2cccc21 (centres undefined)
inactive: [1] -21.4% | [2] -45.2% | [3] -2.6% | [4] -23.9% | [5] 10.2% | [6] -3.2%

CCc1ccccc1C(C(=O)NC1CN2CCC1CC2)c1ccsc1 (centres undefined)
inactive: [1] -10% | [2] -28.8% | [3] -43.3% | [4] -21.2% | [5] 8.05% | [6] -23.1%

NC(=O)C1(Cl)CCCCC1
inactive: [1] -11.8% | [2] -22.8% | [3] -20.8% | [4] -11.2% | [5] -6.1% | [6] -6.25%

CC1CN1c1nc(N2CC2C)nc(N2CC2C)n1 (centres undefined)
inactive: [1] -6.8% | [2] 13.6% | [3] -2.65% | [4] -1.85% | [5] -19.2% | [6] -11.1%

N#Cc1ccc(N)cc1
inactive: [1] -2.9% | [2] -7.9% | [3] -37.5% | [4] -10.8% | [5] -18.4% | [6] -16.8%

COc1ccc2c3c1OC1C(C)(O)C(O)CC4C(C2)N(C)CCC341 (centres undefined)
inactive: [1] -3.55% | [2] -4.95% | [3] -16.2% | [4] 9.3% | [5] 4.4% | [6] 14.1%

COc1cccc(N2C(=O)C3C(C2=O)C2(Cl)C(Cl)=C(Cl)C3(Cl)C2(Cl)Cl)c1 (centres undefined)
inactive: [1] 58.4% | [2] 45.2% | [3] 53.5% | [4] 10.1% | [5] 19.4% | [6] 49.8%

CCCCc1ccc(N=C(N)N)cc1
inactive: [1] 25.6% | [2] 9.35% | [3] 19.4% | [4] 8.3% | [5] 12.2% | [6] -1.95%

CN(C)C(=S)Oc1ccc(S(=O)(=O)F)cc1
inactive: [1] 34.2% | [2] 17.2% | [3] 14.6% | [4] 22.6% | [5] 8.65% | [6] 20.9%

C1CN1Sc1nc(SN2CC2)nc(SN2CC2)n1
inactive: [1] -1.35% | [2] -5.55% | [3] 19.7% | [4] -73% | [5] 11.8% | [6] 27.3%

N.N.N.O=N[O-].O=N[O-].O=N[O-].[Co+3]
inactive: [1] -2.05% | [2] 9.65% | [3] -6.25% | [4] 18.6% | [5] 6.5% | [6] -10.4%

CCOC(=O)C(C(=O)OCC)P(=S)(S)c1ccccc1 (centres undefined)
inactive: [1] 6.2% | [2] -33.9% | [3] -11.2% | [4] 9.2% | [5] -9.6% | [6] -10.1%

CC(C)c1cc2c(cc1O)C1(C)CCCC(C)(C)C1CC2=O (centres undefined)
inactive: [1] 27.4% | [2] 32.3% | [3] 19.9% | [4] 22.4% | [5] 27.9% | [6] 34.6%

O=C(O)c1ccc([As](=O)(O)O)cc1[N+](=O)[O-]
inactive: [1] -3.85% | [2] -23.1% | [3] -0.65% | [4] 1.7% | [5] -3.6% | [6] 7.4%

CCCCOP(=O)(/C=C/c1ccccc1)OCCCC
inactive: [4] 24.7%
active: [1] 86.3% | [2] 77.9% | [3] 80.2% | [5] 74.2% | [6] 80.8%

CC1(C)N=C(N)N=C(N)N1c1ccc(Cl)c(CCCCc2ccc(S(=O)(=O)F)cc2)c1
active: [1] 99.8% | [2] 99.8% | [3] 99.2% | [4] 99.4% | [5] 99.6% | [6] 99.8%

O=C(O)C(=O)Cc1ccc2c(c1)OCO2
inactive: [1] -3.8% | [2] -19.3% | [3] -28.6% | [4] -32.9% | [5] -20.2% | [6] 0.5%

[Cl][Pt+2][Cl].[NH-]c1ccc(Cl)cc1[NH-]
inactive: [1] 9.7% | [2] -11.9% | [3] -3.05% | [4] 8.15% | [5] -11.1% | [6] 7.5%

CC(C)(C)c1ccc(O)cc1
inactive: [1] -21.1% | [2] -29.8% | [3] -18.8% | [4] -9.5% | [5] -1.45% | [6] 8.85%

COc1cc2c(c(Oc3ccc(C)cc3)c1)CN(C)CC2
inactive: [1] 32.4% | [2] 19.3% | [3] 47.9% | [4] 39.7% | [5] 63.6% | [6] 58.8%

COP12(OC)NC(=O)OC1(C(F)(F)F)c1ccccc1O2 (centres undefined)
inactive: [1] -14.9% | [2] -4% | [3] -23.9% | [4] -5.15% | [5] -28% | [6] -39%

O=C(Oc1ccc(S(=O)(=O)F)cc1Cl)c1ccc([N+](=O)[O-])cc1
active: [1] 92.5% | [3] 94.7% | [4] 92.8% | [6] 93.7%
inactive: [2] 68% | [5] 60%

CN(c1ccccc1)[N+](=O)[O-]
inactive: [1] -9.45% | [2] -12.2% | [3] -14.2% | [4] -5.1% | [5] -7.8% | [6] -5.3%

CN1CC=C(c2cccn2C)CC1
inactive: [1] -24.2% | [2] -24.9% | [3] -6.45% | [4] 4.05% | [5] -10.4% | [6] -37.8%

[Cr+3].[NH-]CC[NH-].[NH-]CC[NH-].[NH-]CC[NH-].[O-][Cl+3]([O-])([O-])O
inactive: [1] 19.2% | [2] 1.2% | [3] 1.05% | [4] -5.15% | [5] 1% | [6] -1.8%

Cc1nc(N)nc(N)c1CCCOc1ccc(NC(=O)c2cccc(S(=O)(=O)F)c2)cc1
inactive: [1] 33.2% | [2] 25.9% | [3] 15.4% | [4] 19.2% | [5] -4.45% | [6] 30.4%

CN1C2CCC1CC(OC(=O)C1CCC(C(=O)OC3CC4CCC(C3)N4C)(c3ccccc3)c3ccccc31)C2 (centres undefined)
inactive: [1] -45% | [2] -23.9% | [3] -35.3% | [4] -29.9% | [5] -34.4% | [6] -36.7%

O=[N+]([O-])O.[Ce]
inactive: [1] 13.3% | [2] 3.35% | [3] 17.9% | [4] 5.8% | [5] 24.6% | [6] 4.15%

CCOC(=O)C1C(=O)C(CN(CCCl)CCCl)C(=O)C(C(=O)OCC)C1c1cc(OC)c(OC)c(OC)c1 (centres undefined)
inactive: [1] 17.9% | [2] -8.05% | [3] 16.6% | [4] -27.9% | [5] 0% | [6] 30.9%

N#Cc1ccncc1
inactive: [1] 22.3% | [2] -24.1% | [3] 23.9% | [4] -3.75% | [5] 7.35% | [6] 16%

CC(Cc1ccccc1)NC(=O)/C=C/C(=O)O (centres undefined)
inactive: [1] 5.9% | [2] 4.25% | [3] 9.6% | [4] -6.95% | [5] 36.8% | [6] 11.9%

CC(C)N1COC2Cc3ccccc3CC21 (centres undefined)
inactive: [1] -7.15% | [2] 1.65% | [3] -29% | [4] 10.1% | [5] -20.2% | [6] -16.9%
